High-throughput results as filed in PubChem BioAssay.
CYP2C9 inh – inhibitors of human CYP2C9. P11712. 20% of 96,000 active. AID 777. inhibition, % at 5 µM. CYP2C9 Supersomes, luciferin-H conversion, luminescence;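 active = blocking of liver enzyme CYP2C9 beyond about 50% at 5 µM, limit read from the data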
Target sequence (P11712 whole entry, looked up): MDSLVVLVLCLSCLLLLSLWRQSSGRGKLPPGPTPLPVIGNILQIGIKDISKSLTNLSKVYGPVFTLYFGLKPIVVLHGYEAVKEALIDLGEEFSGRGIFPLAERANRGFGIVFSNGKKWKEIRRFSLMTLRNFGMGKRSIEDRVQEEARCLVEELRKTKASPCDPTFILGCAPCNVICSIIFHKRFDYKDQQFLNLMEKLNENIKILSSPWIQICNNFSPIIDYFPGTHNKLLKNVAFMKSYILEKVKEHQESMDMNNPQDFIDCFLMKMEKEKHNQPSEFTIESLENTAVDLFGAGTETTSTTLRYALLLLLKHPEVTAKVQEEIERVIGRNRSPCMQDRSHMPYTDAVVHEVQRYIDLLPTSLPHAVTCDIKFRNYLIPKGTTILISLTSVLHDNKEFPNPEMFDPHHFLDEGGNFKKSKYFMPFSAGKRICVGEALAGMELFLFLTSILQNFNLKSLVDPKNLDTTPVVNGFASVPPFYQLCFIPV
CYP2C19 inh – blocks human cytochrome P450 2C19. P33261. CYP2C19 Supersomes, luciferin-H EGE luminescence, 30 min. inhibition, % at 5 µM. 21% of 96,000 active. AID 778;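 active = CYP2C19 inhibition above a set limit at 5 µM in the primary screen, cut at about 50% in these data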;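 also: plate controls were negative control wells for no effect and 2.5 mM tranylcypromine positive control for full effect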
Cav3 T inh – human Cav3.2 channel inhibition, primary screen. O95180. Cav3.2-expressing cells, Fluo-4 calcium fluorescence FDSS; active compounds read low. B-score at 10 µM. 4% of 100,000 active;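 active = single-dose well whose peak fluorescence ratio is a statistical outlier from its plate by either plate-standardised score or position-corrected B-score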
CYP2C9 activ – CYP2C9 (human) activation | recombinant CYP2C9, luciferin-H conversion, luminescence; active compounds read high; factor 1 = untreated enzyme, 0 = blocked | 1.4% of 96,000 active | activation factor at 5 µM | AID 1024 | P11712;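 active = activation factor of 2 or more for CYP2C9 at a 5 µM dose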;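 also: 0 = sulfaphenazole-blocked wells and 1 = vehicle-only wells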
CYP2C19 activ – cytochrome P450 2C19 (human) activation; recombinant CYP2C19, luciferin-H EGE luminescence; active compounds read high; 0 = fully inhibited enzyme, 1 = untreated enzyme; AID 1025; 96,000 tested, under 10 active; activation factor at 5 µM; P33261;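 active = activation factor of at least 2 at 5 µM in the primary screen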;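 also: 0 = wells with 2.5 mM tranylcypromine and 1 = vehicle-only wells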
* = called active by the depositor; · = no result shown. The list is not random: actives were taken first. Their share in the collection is about 27%.

SMILES	CYP2C9 inh	CYP2C19 inh	Cav3 T inh	CYP2C9 activ	CYP2C19 activ
Cn1c(=O)[nH]c(=O)c2c1nc(NC1CCCCC1)n2Cc1ccccc1	30	2	-1.3	0.7	1
COc1cc(-c2nnc3sc(Cc4ccccc4)nn23)cc(OC)c1OC	52*	43	0.42	0.5	0.6
COc1ccc(Cc2nc(-c3ccc(-n4cccc4)cc3)no2)cc1OC	14	-9	-0.18	0.9	1.1
COCCn1c(SCC(=O)Nc2ccc(S(N)(=O)=O)cc2)nc2ccccc21	68*	-22	0.82	0.3	1.2
Cn1c(SCC(=O)NC(C)(C)C)nnc1-c1cnccn1	18	8	-0.32	0.8	0.9
CCCn1c(=O)[nH]c(=O)c2c1nc(-c1ccc(OC(F)F)c(OC)c1)n2CCOC	54*	45	-0.69	0.5	0.6
Cc1ccc(-c2nnn(CC(=O)Nc3ccccc3N3CCOCC3)n2)cc1	79*	26	-0.018	0.2	0.7
Cc1ccc(-c2cc(C(=O)Nc3c(C#N)cnn3C)no2)cc1	56*	-15	0.046	0.4	1.2
CCn1c(SCC(=O)Nc2ccc(C(C)=O)cc2)nc2nc3c(cc2c1=O)CCCC3	68*	42	-1.6	0.3	0.6
Nc1cccnc1Sc1cc(Cl)c(Cl)cc1Cl	14	15	0.014	0.9	0.8
Cc1cccc(C)c1NC(=S)NC(=O)CCc1ccccc1	32	50*	-2.3	0.7	0.5
O=C(Nc1ccccc1)N1CCC(C(=O)N(Cc2ccco2)Cc2cccs2)CC1	30	18	-0.019	0.7	0.8
CCOc1cc(/C=C\[N+](=O)[O-])ccc1OCC(=O)Nc1ccccc1C	14	11	1.2	0.9	0.9
CSc1cccc(NS(=O)(=O)c2cccc3nsnc23)c1	64*	58*	-1.6	0.4	0.4
Cc1ccccc1NC(=O)c1cc(N)ccc1N1CCCCC1	86*	98*	-2.1	0.1	0
CCN(CC)C(=O)C1CCCc2c1[nH]c1ccc(Cl)cc21 (stereo not drawn)	·	·	-2.8	·	·
Nc1nonc1C(=O)NCCNS(=O)(=O)c1ccc(Br)cc1	-13	60*	0.61	1.1	0.4
COC(=O)c1ccc(CNC(=O)COc2ccccc2Br)o1	2	71*	0.95	1	0.3
COc1cc(CC(=O)NCCc2ccc(S(N)(=O)=O)cc2)cc(OC)c1OC	18	-15	-0.7	0.8	1.2
Cc1cc(C)cc(CC2CC(=O)N(c3ccc4c(c3)OCCO4)C2=O)c1 (stereo not drawn)	-15	4	-0.73	1.1	1
O=c1c2ccccc2nc(SCc2cn3ccsc3n2)n1-c1ccccc1F	99*	77*	-1.6	0	0.2
CCSc1nnc(CCNC(=O)OC(C)(C)C)o1	12	-11	0.38	0.9	1.1
COCCn1c(C)cc(C2=NNC(=Nc3ccccc3F)SC2)c1C	38	53*	-4.4*	0.6	0.5
COc1cc(OC)cc(-c2nnc(SCc3c(F)cccc3Cl)o2)c1	63*	47	-2.6	0.4	0.5
O=C(CSc1n[nH]c(-c2cccs2)n1)NCc1cccs1	25	69*	-0.46	0.8	0.3
SMILES	CYP2C9 inh	CYP2C19 inh	Cav3 T inh	CYP2C9 activ	CYP2C19 activ
Cc1cc(Br)ccc1NC(=O)CNC(=O)CN1C(=O)NC2(CCCCCC2)C1=O	-10	-7	-0.26	1.1	1.1
CO/N=C/NC(=O)C1=NOC(CNc2ncc(C(F)(F)F)cc2Cl)C1 (stereo not drawn)	6	75*	-0.5	0.9	0.3
CC1=C(C(=O)OCC2CCCO2)C(c2ccncc2)C2=C(CCCC2=O)N1 (stereo not drawn)	48	75*	·	0.5	0.2
COc1ccc(OCC(=O)Nc2cccc(-c3nc4ccccc4[nH]3)c2)cc1	94*	65*	-1.9	0.1	0.4
O=C(c1ccccc1C(=O)N1CCN(c2ccc(F)cc2)CC1)N1CCN(c2ccc(F)cc2)CC1	88*	54*	-4.1*	0.1	0.5
Cc1ccc(S(=O)(=O)N2CCN(S(=O)(=O)c3ccc(C)cc3)C3OCCOC32)cc1 (stereo not drawn)	-2	-14	0.38	1	1.1
C=CCn1c(SCC(=O)Nc2ccc3c(c2)OCO3)nnc1-c1ccccc1O	40	42	-1.5	0.6	0.6
CCCCCOc1ccc(Cl)cc1CN1CCOCC1	54*	90*	-0.31	0.5	0.1
Cc1ccc(C(=O)Nc2ccc(S(=O)(=O)N3CCN(C)CC3)cc2)o1	30	4	0.51	0.7	1
CCCc1cc(=O)[nH]c(Nc2ccc(OC)c(Cl)c2)n1	72*	13	0.26	0.3	0.9
CSc1cccc(NC(=O)CN(C)S(=O)(=O)c2ccc(F)cc2)c1	1	63*	·	1	0.4
Cc1cccc(C)c1-n1c(C)cc(/C=C2\NC(=O)NC2=O)c1C	·	·	-6.8*	·	·
CCN(CC)S(=O)(=O)c1cccc(C(=O)OCc2cc(=O)n3nc(C)sc3n2)c1	55*	23	-0.1	0.4	0.8
O=C(c1ccco1)N1CCC(c2ccccc2)C1 (stereo not drawn)	51*	78*	0.095	0.5	0.2
Cc1ccccc1C(=O)O/N=C1\CCS(=O)(=O)c2sccc21	2	3	1.8	1	1
COc1ccc(CCNS(=O)(=O)c2ccccc2)cc1OC	33	34	0.42	0.7	0.7
O=C(Nc1ccc2c(c1)OCCO2)c1ccccc1F	-4	4	0.076	1	1
CCOC(=O)c1cccc(NC(=O)C(NS(=O)(=O)c2ccc3c(c2)CCN3C(C)=O)C(C)C)c1 (stereo not drawn)	68*	19	0.49	0.3	0.8
COc1ccc(-c2cc(=O)c3ccccc3s2)cc1	64*	39	-2.5	0.4	0.6
COc1ccc(N2CCN(C(c3ccccc3OC)c3nnnn3C3CCCC3)CC2)cc1 (stereo not drawn)	77*	76*	-5.9*	0.2	0.2
Cc1nn(C)c(C(=O)Nc2ccn(Cc3c(F)c(F)cc(F)c3F)n2)c1[N+](=O)[O-]	49	46	·	0.5	0.5
C1=Nc2c(Nc3ccccc3)ncnc2Oc2ccccc21	62*	54*	-1.8	0.4	0.5
COc1cc(OC)cc(C(=O)N/N=C/c2ccc(OC)c(COc3ccc4ccccc4c3)c2)c1	4	7	·	1	0.9
CCOC(=O)c1cccc(NC(=O)CSc2nnc(C3CCCCC3)n2CC)c1	46	26	·	0.5	0.7
COc1ccc(S(=O)(=O)N2CCN(S(=O)(=O)c3ccc(C(F)(F)F)cc3)CC2)cc1C	4	3	0.47	1	1
CCOc1ccc2nc(SC(C)C(N)=O)[nH]c2c1 (stereo not drawn)	18	45	0.62	0.8	0.6
CCOc1cc(/C=C2/SC(=O)N(CC(=O)N3CCc4ccccc4C3)C2=O)ccc1OCC(=O)O	3	1	0.13	1	1
CCOC(=O)c1sc(NC(=O)Cn2nnc3sc4c(c3c2=O)CCCC4)nc1C	55*	26	-4.6*	0.4	0.7
